From PubChem BioAssay (EPA / NIEHS)
Active and inactive are the calls of the source. How the source made its calls: active means hit-call score of the fitted dose curve at least 0.9, where 1 is the maximum; inactive means score below 0.9.

What was measured:
Conditions in all cases: mRNA level, 48 h; actives raise or lower the signal
[1] = read-out: ABC Transporter (ABCB1), ABCB1 (gene 5243); test: LTEA_HepaRG_ABCB1: Life Technologies and Expression Analysis (LTEA) Assay for ABC Transporter (ABCB1) using HepaRG (AID 2283460)
Procedure, shortened: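 Differentiated human HepaRG cells, plated 48 h then switched to serum-free induction medium, were exposed in duplicate to eight half-log concentrations up to 100 uM in 0.5% DMSO for 48 h. ABCB1 mRNA was measured by TaqMan qRT-PCR, normalized to ACTB/GAPDH/POLR2A.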

[2] = read-out: growth arrest and DNA damage 45 (GADD45B), GADD45B (gene 4616); test: LTEA_HepaRG_GADD45B: Life Technologies and Expression Analysis (LTEA) Assay for growth arrest and DNA damage 45 (GADD45B) using HepaRG (AID 2283461)
Procedure, shortened: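 Differentiated HepaRG cells, plated 48 h then switched to serum-free induction medium, were exposed 48 h in duplicate to eight half-log concentrations from 100 uM in 0.5% DMSO; mRNA quantified by qRT-PCR, normalized to ACTB/GAPDH/POLR2A, bidirectional fit versus DMSO.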

[3] = read-out: ABC Transporter (ABCC3), ABCC3 (gene 8714); test: LTEA_HepaRG_ABCC3: Life Technologies and Expression Analysis (LTEA) Assay for ABC Transporter (ABCC3) using HepaRG (AID 2283462)
Procedure, shortened: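 HepaRG cells in serum-free induction medium were exposed for 48 h in duplicate to 8-point half-log concentrations topping at 100 uM in 0.5% DMSO. ABCC3 mRNA was measured by qRT-PCR normalized to ACTB, GAPDH and POLR2A, with bidirectional fitting versus DMSO.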

[4] = read-out: ABC Transporter (ABCB11), ABCB11 (gene 8647); test: LTEA_HepaRG_ABCB11: Life Technologies and Expression Analysis (LTEA) Assay for ABC Transporter (ABCB11) using HepaRG (AID 2283463)
Procedure, shortened: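 Differentiated human HepaRG cells were exposed for 48 h in serum-free induction medium to eight half-log concentrations up to 100 uM in 0.5% DMSO. ABCB11 mRNA was quantified by qRT-PCR, normalized to ACTB, GAPDH and POLR2A, and fitted bidirectionally versus DMSO.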

[5] = read-out: ABC Transporter (ABCC2), ABCC2 (gene 1244); test: LTEA_HepaRG_ABCC2: Life Technologies and Expression Analysis (LTEA) Assay for ABC Transporter (ABCC2) using HepaRG (AID 2283464)
Procedure, shortened: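 HepaRG cells were plated 48 h, switched to serum-free induction medium, then exposed in duplicate for 48 h to 8 concentrations (top 100 uM, half-log steps, 0.5% DMSO). ABCC2 mRNA was measured by qRT-PCR normalized to ACTB/GAPDH/POLR2A; bidirectional fitting versus DMSO.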

[6] = read-out: Broad substrate specificity ATP-binding cassette transporter ABCG2 (Homo sapiens) (UniProt Q9UNQ0); test: LTEA_HepaRG_ABCG2: Life Technologies and Expression Analysis (LTEA) Assay for ABC Transporter (ABCG2) using HepaRG (AID 2283465)
Procedure, shortened: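 Differentiated HepaRG cells in serum-free induction medium were exposed for 48 h, in duplicate, to eight half-log concentrations up to 100 uM in 0.5% DMSO. ABCG2 mRNA was measured by TaqMan qRT-PCR, normalized to ACTB, GAPDH and POLR2A, and fitted bidirectionally versus DMSO.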

[7] = read-out: ATP-citrate lyase (ACLY), ACLY (gene 47); test: LTEA_HepaRG_ACLY: Life Technologies and Expression Analysis (LTEA) Assay for ATP-citrate lyase (ACLY) using HepaRG (AID 2283466)
Procedure, shortened: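 Differentiated human HepaRG cells in serum-free induction medium exposed 48 h, in duplicate, to eight half-log concentrations from 100 uM top in 0.5% DMSO; ACLY mRNA measured by qRT-PCR, normalized to ACTB, GAPDH, POLR2A, fitted bidirectionally versus DMSO.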

[8] = read-out: Peroxisomal acyl-coenzyme A oxidase 1 (ACOX1) gene, ACOX1 (gene 51); test: LTEA_HepaRG_ACOX1: Life Technologies and Expression Analysis (LTEA) Assay for Peroxisomal acyl-coenzyme A oxidase 1 (ACOX1) gene using HepaRG (AID 2283467)
Procedure, shortened: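 Differentiated human HepaRG cells were exposed in duplicate for 48 h in serum-free induction medium to eight half-log concentrations up to 100 uM in 0.5% DMSO. ACOX1 mRNA was then quantified by TaqMan qRT-PCR, normalized to ACTB, GAPDH and POLR2A.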

[9] = read-out: Alkaline Phosphatase, Placental (ALPP) gene, ALPP (gene 250); test: LTEA_HepaRG_ALPP: Life Technologies and Expression Analysis (LTEA) Assay for Alkaline Phosphatase, Placental (ALPP) gene using HepaRG (AID 2283468)
Procedure, shortened: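 Differentiated human HepaRG cells were plated and cultured 48 h, then exposed in duplicate for 48 h in serum-free induction medium to eight half-log concentrations from 100 uM in 0.5% DMSO. ALPP mRNA was measured by TaqMan qRT-PCR, normalized to ACTB, GAPDH, POLR2A.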

[10] = read-out: Bcl-2 (BAD) gene, BAD (gene 572); test: LTEA_HepaRG_BAD: Life Technologies and Expression Analysis (LTEA) Assay for Bcl-2 (BAD) gene using HepaRG (AID 2283469)
Procedure, shortened: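 Differentiated human HepaRG cells in serum-free induction medium were exposed in duplicate for 48 h to eight concentrations (top 100 uM, half-log steps, 0.5% DMSO). BAD mRNA was quantified by qRT-PCR normalised to ACTB, GAPDH and POLR2A, with bidirectional fitting versus DMSO.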

[11] = read-out: Bcl-2 (BAX) gene, BAX (gene 581); test: LTEA_HepaRG_BAX: Life Technologies and Expression Analysis (LTEA) Assay for Bcl-2 (BAX) gene using HepaRG (AID 2283470)
Procedure, shortened: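 Differentiated HepaRG cells exposed 48 h in serum-free induction medium, eight half-log concentrations from 100 uM, in duplicate, 0.5% DMSO vehicle. BAX mRNA by TaqMan qRT-PCR, normalised to ACTB, GAPDH and POLR2A.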

[12] = read-out: adenosine kinase (ADK) gene, ADK (gene 132); test: LTEA_HepaRG_ADK: Life Technologies and Expression Analysis (LTEA) Assay for adenosine kinase (ADK) gene using HepaRG (AID 2283471)
Procedure, shortened: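 Differentiated HepaRG cells dosed 48 h in serum-free induction medium, 0.5% DMSO vehicle, eight half-log concentrations from 100 uM, in duplicate. ADK mRNA by TaqMan qRT-PCR normalised to ACTB, GAPDH, POLR2A; bidirectional fit versus DMSO.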

[13] = read-out: Alpha-fetoprotein (AFP) gene, AFP (gene 174); test: LTEA_HepaRG_AFP: Life Technologies and Expression Analysis (LTEA) Assay for Alpha-fetoprotein (AFP) gene using HepaRG (AID 2283472)
Procedure, shortened: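 Differentiated human HepaRG cells exposed 48 h in serum-free induction medium, 8-point half-log series from 100 uM in 0.5% DMSO, duplicate. AFP mRNA by qRT-PCR, normalized to ACTB, GAPDH, POLR2A; bidirectional fit vs DMSO.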

BCL2L11 (gene 10018) = test: LTEA_HepaRG_BCL2L11: Life Technologies and Expression Analysis (LTEA) Assay for Bcl-2 (BCL2L11) gene using HepaRG (AID 2283473)
Procedure, shortened: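 Differentiated human HepaRG cells in serum-free induction medium were exposed in duplicate for 48 h to eight concentrations (top 100 uM, half-log steps, 0.5% DMSO). BCL2L11 mRNA was quantified by TaqMan qRT-PCR, normalized to ACTB/GAPDH/POLR2A, bidirectional fit versus DMSO.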

[14] = read-out: Apolipoprotein A-V (APOA5) gene, APOA5 (gene 116519); test: LTEA_HepaRG_APOA5: Life Technologies and Expression Analysis (LTEA) Assay for Apolipoprotein A-V (APOA5) gene using HepaRG (AID 2283474)
Procedure, shortened: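 Differentiated human HepaRG cells were exposed in duplicate for 48 h to eight half-log concentrations from 100 uM in 0.5% DMSO. APOA5 mRNA was quantified by TaqMan qRT-PCR, normalized to ACTB, GAPDH and POLR2A, and fitted bidirectionally against DMSO.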

[15] = read-out: Apoptosis regulator Bcl-2 (Homo sapiens) (UniProt P10415); test: LTEA_HepaRG_BCL2: Life Technologies and Expression Analysis (LTEA) Assay for Bcl-2 gene using HepaRG (AID 2283475)
Procedure, shortened: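 Differentiated human HepaRG cells in serum-free induction medium exposed 48 h, in duplicate, to 8-point half-log series from 100 uM in 0.5% DMSO. BCL2 mRNA by qRT-PCR (TaqMan/Fluidigm), normalized to ACTB, GAPDH, POLR2A; bidirectional fit against DMSO.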

[16] = read-out: Bcl-2 (BID) gene, BID (gene 637); test: LTEA_HepaRG_BID: Life Technologies and Expression Analysis (LTEA) Assay for Bcl-2 (BID) gene using HepaRG (AID 2283476)
Procedure, shortened: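 Gene expression by qRT-PCR in HepaRG cells after 48 h exposure, duplicate wells, eight half-log concentrations topping at 100 uM in 0.5% DMSO. Normalized to ACTB, GAPDH, POLR2A; bidirectional fitting relative to DMSO.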

Caspase-3 (Homo sapiens) = Caspase-3 (Homo sapiens) (UniProt P42574); test: LTEA_HepaRG_CASP3: Life Technologies and Expression Analysis (LTEA) Assay for cysteine-aspartic acid protease (CASP3) using HepaRG (AID 2283477)
Procedure, shortened: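 Differentiated human HepaRG cells in serum-free induction medium were exposed 48 h to 8-point half-log concentrations from 100 uM (0.5% DMSO vehicle). CASP3 mRNA was measured by qRT-PCR, normalised to ACTB, GAPDH and POLR2A, with bidirectional fitting against DMSO.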

[17] = read-out: Cytochrome P450 (CYP24A1), CYP24A1 (gene 1591); test: LTEA_HepaRG_CYP24A1: Life Technologies and Expression Analysis (LTEA) Assay for Cytochrome P450 (CYP24A1) using HepaRG (AID 2283478)
Procedure, shortened: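 Differentiated HepaRG cells, pre-cultured 48 h, were exposed in duplicate for 48 h in serum-free induction medium to 8 half-log concentrations (top 100 uM, 0.5% DMSO). CYP24A1 mRNA was quantified by TaqMan qRT-PCR, normalized to ACTB/GAPDH/POLR2A, fitted bidirectionally versus DMSO.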

[18] = read-out: Cytochrome P450 (CYP1A2), CYP1A2 (gene 1544); test: LTEA_HepaRG_CYP1A2: Life Technologies and Expression Analysis (LTEA) Assay for Cytochrome P450 (CYP1A2) using HepaRG (AID 2283479)
Procedure, shortened: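 Differentiated human HepaRG cells in serum-free induction medium were exposed in duplicate for 48 h to 8-point half-log concentrations up to 100 uM in 0.5% DMSO. CYP1A2 mRNA measured by qRT-PCR, normalized to ACTB, GAPDH, POLR2A; bidirectional fit vs DMSO.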

Measured: AC50

Chain of Apoptosis regulator Bcl-2 (Homo sapiens) (P10415 whole entry, looked up): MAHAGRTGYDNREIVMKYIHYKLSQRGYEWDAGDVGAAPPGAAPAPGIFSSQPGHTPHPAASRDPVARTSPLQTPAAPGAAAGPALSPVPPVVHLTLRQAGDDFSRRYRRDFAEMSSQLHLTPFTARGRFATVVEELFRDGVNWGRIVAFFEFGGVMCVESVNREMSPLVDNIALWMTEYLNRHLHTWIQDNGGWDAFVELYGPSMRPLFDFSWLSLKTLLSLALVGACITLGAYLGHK
Chain of Broad substrate specificity ATP-binding cassette transporter ABCG2 (Homo sapiens) (Q9UNQ0 whole entry, looked up): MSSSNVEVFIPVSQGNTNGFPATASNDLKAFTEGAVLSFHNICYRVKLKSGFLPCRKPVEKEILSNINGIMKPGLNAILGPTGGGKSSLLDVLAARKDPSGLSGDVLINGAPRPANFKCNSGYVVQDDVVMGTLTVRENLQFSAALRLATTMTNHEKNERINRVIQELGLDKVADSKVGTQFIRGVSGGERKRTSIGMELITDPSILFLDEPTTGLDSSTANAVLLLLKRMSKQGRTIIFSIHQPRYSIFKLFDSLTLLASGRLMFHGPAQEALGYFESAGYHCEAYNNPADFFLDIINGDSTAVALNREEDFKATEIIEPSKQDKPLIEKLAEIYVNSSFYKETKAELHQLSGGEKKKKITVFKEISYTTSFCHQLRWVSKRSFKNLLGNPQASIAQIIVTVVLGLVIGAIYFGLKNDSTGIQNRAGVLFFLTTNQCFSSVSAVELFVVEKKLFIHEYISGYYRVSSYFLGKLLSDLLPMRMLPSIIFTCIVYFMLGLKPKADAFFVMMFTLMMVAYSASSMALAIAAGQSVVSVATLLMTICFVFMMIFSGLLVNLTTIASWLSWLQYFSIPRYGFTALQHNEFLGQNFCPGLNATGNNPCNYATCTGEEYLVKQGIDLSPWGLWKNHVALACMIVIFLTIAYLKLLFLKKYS
Chain of Caspase-3 (Homo sapiens) (P42574 whole entry, looked up): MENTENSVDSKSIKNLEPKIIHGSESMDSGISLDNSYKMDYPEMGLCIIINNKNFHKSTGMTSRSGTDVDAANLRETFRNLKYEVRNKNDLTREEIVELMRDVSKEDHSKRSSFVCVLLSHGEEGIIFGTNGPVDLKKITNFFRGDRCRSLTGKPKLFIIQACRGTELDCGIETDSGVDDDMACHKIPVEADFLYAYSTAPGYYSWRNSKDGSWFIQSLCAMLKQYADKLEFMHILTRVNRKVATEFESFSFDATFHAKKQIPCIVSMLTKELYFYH

CCC(C)=NO
active: [18] 49.8 µM
inactive: all other assays above
